High-throughput results from PubChem.
A selection: hits, their analogues and other compounds. The true share with any hit is near 3.5%.
FBW7 act: FBW7 E3 ligase activators, primary screen, biochemical, AlphaScreen, human | 650,000 compounds, 0.13% hits | F-box/WD repeat-containing protein 7 (Homo sapiens), Q969H0 | normalized activity (activation), % at 26.1 µM | AlphaScreen FBW7–phospho-cyclin E peptide binding, activator screen; in the data active means normalized activity above about 1.9%;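 further: purified mutant Fbw7 with reduced substrate affinity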
Target sequence (Q969H0 whole entry, looked up): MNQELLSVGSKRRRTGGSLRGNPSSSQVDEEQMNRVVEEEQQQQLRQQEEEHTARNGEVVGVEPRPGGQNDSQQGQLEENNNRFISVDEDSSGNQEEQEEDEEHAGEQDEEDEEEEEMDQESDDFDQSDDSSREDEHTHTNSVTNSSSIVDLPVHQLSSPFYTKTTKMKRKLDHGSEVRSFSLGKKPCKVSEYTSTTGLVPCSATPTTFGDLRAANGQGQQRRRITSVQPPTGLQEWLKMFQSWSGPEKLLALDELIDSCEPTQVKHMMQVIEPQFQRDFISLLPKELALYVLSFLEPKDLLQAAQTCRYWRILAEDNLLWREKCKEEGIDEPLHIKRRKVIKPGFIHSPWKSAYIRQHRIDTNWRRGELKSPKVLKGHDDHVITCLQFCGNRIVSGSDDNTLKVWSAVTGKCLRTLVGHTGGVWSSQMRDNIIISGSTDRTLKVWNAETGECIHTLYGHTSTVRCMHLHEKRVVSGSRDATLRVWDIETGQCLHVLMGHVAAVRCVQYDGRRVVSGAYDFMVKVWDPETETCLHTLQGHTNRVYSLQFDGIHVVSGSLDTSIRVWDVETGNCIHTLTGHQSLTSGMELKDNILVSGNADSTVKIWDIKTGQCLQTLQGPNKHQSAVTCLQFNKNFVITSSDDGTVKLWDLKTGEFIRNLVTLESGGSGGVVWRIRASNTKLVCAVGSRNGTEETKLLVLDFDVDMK
GPR151 activ: activators of human GPR151, primary screen, cell-based, PathHunter beta-arrestin, luminescence. G-protein coupled receptor 151 (Homo sapiens), Q8TDV0. 650,000 compounds, 1% hits. activation, % at 11.2 µM. PathHunter beta-arrestin GPR151 cells; in the data active means activation above about 4.9%;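 further: 0% = median of compound wells and 100% = cells with positive control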
MITF inh: MITF inhibitors, primary screen, biochemical, AlphaScreen, human; 650,000 compounds, 0.91% hits; AlphaScreen MITF homodimerization, bead proximity signal; AID 1259374, 2018; inhibition, % at 2.6 µM; in the data active means inhibition above about 50%;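 further: 0% = vehicle wells with protein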
TEAD-YAP inh: TEAD-YAP interaction inhibition, primary screen, TEAD-YAP interaction inhibitor project, luminescence, HEK-TIYL cells | 640,000 compounds, 1.4% hits | TEAD-Gal4/YAP UAS-luciferase luminescence | inhibition, % at 9.12 µM | AID 1259422, 2018; in the data active means inhibition above about 32%;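 further: 0% = median of test compound wells and 100% = reference inhibitor wells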
GPR151 conf act: GPR151 activators, triplicate retest, confirmation, cell-based, PathHunter beta-arrestin, luminescence; 6,700 tested, under 10 active; shares compounds with GPR151 activ; AID 1508609, 2020; activation, % at 11.2 µM; GPR151 PathHunter beta-arrestin cells, 90 min; % of EA-reagent control over plate median;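 active means mean percent activation across replicates above the confirmation screen cutoff of 4.91%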
GPR119 ag: GPR119 activators in beta-arrestin cells, counter-screen for GPR151 activator project, cell-based, PathHunter beta-arrestin, luminescence, triplicate | shares compounds with GPR151 activ | 90 min; 0 = compound-well median, 100 = enzyme-acceptor control | 6,700 compounds, 0.3% hits | activation, % at 11.2 µM;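 active means mean percent activation in the counterscreen above 29.09%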;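 further: counterscreen on off-target GPR119 to flag nonselective hits from the GPR151 activator screen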
Active calls of the source: *; ! = a repeat was not active.

How did O=C1CCCN1CCCNc1nc(Nc2ccc(N3CCOCC3)cc2)nc2c1ncn2CCN1CCCC1=O do in these assays?
FBW7 act: 0; GPR151 activ: 11*; MITF inh: -3; TEAD-YAP inh: -2; GPR151 conf act: 0; GPR119 ag: -5

How did O=Cc1ccc(-c2nccnc2NS(=O)(=O)c2cccc(Cl)c2)cc1 do in these assays?
FBW7 act: 0; GPR151 activ: 5.0*; MITF inh: 8; TEAD-YAP inh: 9; GPR151 conf act: 0; GPR119 ag: -6

What do the screens show for `COc1ccc(S(=O)(=O)/N=C2/C=C(Nc3ccccc3)C(=O)c3ccccc32)cc1`?
FBW7 act: 0; GPR151 activ: -1; MITF inh: 28; TEAD-YAP inh: -11

Results for O=C1/C(=C\c2ccccc2[N+](=O)[O-])Sc2ccccc21 ?
FBW7 act: 0; GPR151 activ: 1; MITF inh: -4; TEAD-YAP inh: 4

How did COc1ccc(-c2nnc(SCC(=O)Nc3ccc(F)c(Cl)c3)o2)cc1 do in these assays?
FBW7 act: 0; GPR151 activ: 5.0*; MITF inh: -4; TEAD-YAP inh: -46; GPR151 conf act: 0; GPR119 ag: -8

How did N#Cc1nc(N2CCCCC2)nc(N2CCCCC2)n1 do in these assays?
FBW7 act: 0; GPR151 activ: -1; MITF inh: -2; TEAD-YAP inh: 1

Results for CCc1cc2cc3c(cc2n2c(=O)n(Cc4cscn4)nc12)OCO3 ?
FBW7 act: 0; GPR151 activ: -1; MITF inh: 4; TEAD-YAP inh: 8

What do the screens show for `CC(c1ccccc1)N1CC(C(=O)N2CCN(c3ccc(F)cc3)CC2)CC1=O` (stereo not drawn)?
FBW7 act: 0; GPR151 activ: 5.2*; MITF inh: 4; TEAD-YAP inh: 2; GPR151 conf act: -1; GPR119 ag: -17

What do the screens show for `O=C1c2cccc(Cl)c2C(=O)N1CCCCCCN1C(=O)c2cccc(Cl)c2C1=O`?
FBW7 act: 0; GPR151 activ: 0; MITF inh: 12; TEAD-YAP inh: 3

What do the screens show for `O=[N+]([O-])c1ccc2ncnc(N3CCN(Cc4ccc5c(c4)OCO5)CC3)c2c1`?
FBW7 act: -1; GPR151 activ: 12*; MITF inh: 4; TEAD-YAP inh: 35*; GPR151 conf act: 1; GPR119 ag: 3

How did CCN1CNC(=S)N(c2ccc(F)c(Cl)c2)C1 do in these assays?
FBW7 act: 0; GPR151 activ: 6.0*; MITF inh: 7; TEAD-YAP inh: 1; GPR151 conf act: 0; GPR119 ag: -7

Results for CCNCc1cc(Br)ccc1OC ?
FBW7 act: 0; GPR151 activ: 1; MITF inh: 14; TEAD-YAP inh: 9

Results for Cc1ccc(-n2ncc3c(SCC(=O)NC(C)(C)C)ncnc32)c(C)c1 ?
FBW7 act: 0; GPR151 activ: 7.2*; MITF inh: -6; TEAD-YAP inh: 4; GPR151 conf act: 0; GPR119 ag: -4

What do the screens show for `COc1cccc(CN2CCC(C3(CCc4ccccc4)NC(=O)NC3=O)CC2)c1OC` (stereo not drawn)?
FBW7 act: 0; GPR151 activ: -1; MITF inh: 10; TEAD-YAP inh: 6

Results for COC(=O)COc1ccc(CNC2CCCCCCC2)cc1 ?
FBW7 act: 0; GPR151 activ: 5.4*; MITF inh: 0; TEAD-YAP inh: 3; GPR151 conf act: 0; GPR119 ag: 4

What do the screens show for `COc1ccc(S(=O)(=O)N(C)CC(=O)Nc2cccc(OC)c2)cc1`?
FBW7 act: 0; GPR151 activ: 6.2*; MITF inh: 9; TEAD-YAP inh: -1; GPR151 conf act: 0; GPR119 ag: -10

Results for CN(Cc1nccs1)C(=O)CN1Cc2ccccc2OC(c2ccccc2F)C1 (stereo not drawn) ?
FBW7 act: 1; GPR151 activ: 6.6*; MITF inh: 3; TEAD-YAP inh: 2; GPR151 conf act: 1; GPR119 ag: 12

Results for Cc1ccc(C2=NS(=O)(=O)N(C)C(C(=O)NCC(C)C)=C2)cc1 ?
FBW7 act: 0; GPR151 activ: 2; MITF inh: 4; TEAD-YAP inh: 0

How did O=C(/C=C\Nc1cccc(F)c1)c1cccs1 do in these assays?
FBW7 act: 0; GPR151 activ: -2; MITF inh: 8; TEAD-YAP inh: -4

How did COc1cc(C(=O)N2CCN(Cc3ccc(C(F)(F)F)cc3)CC2)cc(OC)c1OC do in these assays?
FBW7 act: 1; GPR151 activ: 1; MITF inh: 27; TEAD-YAP inh: -2

What do the screens show for `CC(C)(C)CN1CCc2nnc(CNC(=O)c3cccc(F)c3)n2CC1`?
FBW7 act: 0; GPR151 activ: 1; MITF inh: 5; TEAD-YAP inh: 9

Results for COc1cc(Nc2nc(Nc3ccncc3)nc3c2ncn3C2CCCCC2)cc(OC)c1OC ?
FBW7 act: 0; GPR151 activ: 6.1*; MITF inh: 3; TEAD-YAP inh: 5; GPR151 conf act: 0; GPR119 ag: 0

How did O=c1[nH]c(CSc2nnc(Nc3ccccc3F)s2)nc2ccccc12 do in these assays?
FBW7 act: 0; GPR151 activ: 7.2*; MITF inh: -19; TEAD-YAP inh: -1; GPR151 conf act: 0; GPR119 ag: 4

How did CC(C)CC(N=Cc1c(O)c2ccccc2oc1=O)C(=O)O (stereo not drawn) do in these assays?
FBW7 act: 0; GPR151 activ: 5.5*; MITF inh: -5; TEAD-YAP inh: -6; GPR151 conf act: 0; GPR119 ag: 11

Results for COc1ccnc(N2CCN(CC3=NS(=O)(=O)c4ccccc4N3)CC2)n1 ?
FBW7 act: 0; GPR151 activ: -1; MITF inh: -11; TEAD-YAP inh: 0

What do the screens show for `COc1cc([N+](=O)[O-])ccc1NC(=O)N1CC(C)OC(C)C1` (stereo not drawn)?
FBW7 act: 0; GPR151 activ: 7.0*; MITF inh: -20; TEAD-YAP inh: 5; GPR151 conf act: 0; GPR119 ag: 1

What do the screens show for `O=C(Nc1ccc(F)cc1F)C(=O)N1CCCCC1`?
FBW7 act: 0; GPR151 activ: 7.1*; MITF inh: -10; TEAD-YAP inh: -33; GPR151 conf act: 1; GPR119 ag: 3
